From PubChem BioAssay AID489039 (National Center for Advancing Translational Sciences (NCATS), 2010)
Records with an inconclusive call do not appear. A call without a number means that no potency is given here. A number with no mark means an inactive call. Calls of active or inactive are those of the source. The call rests on the fitted dose curve; in most records, active means well fitted inhibition curve with a large enough effect; inconclusive means small, poorly fitted or top-dose-only effect, or effect the other way; inactive means no such curve, though single readings can be large or run the other way.

The compounds below were run against Nuclear receptor ROR-alpha (Homo sapiens) (UniProt P35398) (assay: ROR alpha selectivity assay for inhibitors of ROR gamma transcriptional activity). Conditions: Drosophila S2 Gal4-RORalpha UAS-luciferase, 20 h; series mostly up to 92.2 µM.
Description: NIH Molecular Libraries Probe Production Network [MLPCN] NIH Chemical Genomics Center [NCGC] MLPCN Grant: R03 DA026211-01 Assay Provider: Dan Littman, New York University Assay Overview: The retinoic acid-related orphan receptor (ROR) gamma is a transcription factor that has a central role in the differentiation of Th17 cells, a subset of T helper cells that secrete the inflammatory cytokines IL-17A, IL-17F, and IL-22. Th17 cells have been implicated in graft versus host disease, autoimmune disease and asthma. RORgamma is induced in naive T helper cells in the presence of TGF-beta combined with IL-6, IL-21, or IL-23, and thereafter directs the expression of the Th17 lineage cytokines. To identify nonselective inhibitors, a Drosophila Schneider cell line was stably transfected with two vectors: a gene expressing a fusion of the Gal4 DNA binding domain and the transactivation domain of the ROR alpha, under the control of the metallothionine promoter and a Photinus luciferase reporter regulated by the Gal4 binding site enhancer, UAS. […] Small molecule inhibitors that inhibit RORgamma and RORalpha, or components common to both, will be active in both assays and thus scored as nonselective.
Assay Protocol Summary: For screening, 600 cells in 4 uL/well were dispensed into white solid 1536-well plates (Grenier) using a solenoid-based dispenser. Following transfer of 23 nL compound or DMSO vehicle by a pin tool, the plates were incubated 1 hr at ambient temperature, and 1 uL/well copper sulfate (700 uM final concentration) was added. The plates were centrifuged 15 s at 1000 RPM and incubated 20 hr at ambient temperature. After addition of 1.5 uL Photinus luciferase detection reagent, the plates were incubated 10 min at ambient temperature and then read by an ViewLux (Perkin Elmer) to detect luminescence.
`COc1cc(O)c(C(CC(=O)N2CCCCC2C)c2ccc3c(c2)OCO3)c(OC)c1` (stereo not given) was tested, and the Potency was “inactive”.
With `Cc1nn(-c2cc(C)c3ccccc3n2)c2c1C1C(C2)C1(C)C` (stereo not given) the Potency was 8.12 µM (active).
For `COc1cc(O)c(C(CC(=O)N2CCCC(C)C2)c2ccc(C(C)C)cc2)c(OC)c1` (stereo not given), the Potency was 36.3 µM (active).
In the case of `COc1cc(O)c(C(CC(=O)NCC2CCCCC2)c2ccc3c(c2)OCO3)c(OC)c1` (stereo not given), the Potency is reported as “inactive”.
For `COc1ccccc1C(CC(=O)N1C[C@H](C)C[C@H](C)C1)c1ccccc1` (stereo not given in full), the Potency was 51.2 µM (active).
For `COc1cc(O)c(C(CC(=O)N2CCC(C)CC2)c2ccc3c(c2)OCO3)c(OC)c1` (stereo not given), the Potency was “inactive”.
Work on `CC1=C(\C=C/C(C)=C/C=C\C(C)=C\C(=O)O)C(C)(C)CCC1` yielded an activity change, negative = inhibition of 18.6% [at 20 µM].
In the case of `COc1cc(C)nc(-n2nc(C)cc2OC)n1`, the Potency is reported as 8.12 µM (active).
`COc1cc(O)c(C(CC(=O)N2CCC[C@@H](C)C2)c2ccc3c(c2)OCO3)c(OC)c1` (stereo not given in full) was tested, and the Potency was “inactive”.
`COc1ccc(CNC(=O)[C@H](Cc2ccccc2)NC(=O)C2CCN(C(=O)[C@@H]3CCCN3C(=O)OC(C)(C)C)CC2)cc1` was tested, and the Potency was “inactive”.
`COc1cc(O)c(C(CC(=O)NC2CCC(C)CC2)c2ccc3c(c2)OCO3)c(OC)c1` (stereo not given) was tested, and the Potency was “inactive”.
For `COc1ccc(-c2c[n+]3c(n2-c2ccc(C)cc2)CCCCC3)cc1`, the Potency was 10.2 µM (active).
For `C[C@@H]1[C@H](C)CC[C@]2(C(=O)O)CC[C@]3(C)C(=CC[C@@H]4[C@@]5(C)CC[C@H](O)C(C)(C)[C@H]5CC[C@]43C)[C@@H]12`, the Potency was 18.2 µM (active).
`CCn1cc(C(=O)O)c(=O)c2cnc(N3CCN(C(=S)NC(=O)c4ccccc4)CC3)nc21` was tested, and the Potency was 22.9 µM (active).
In the case of `CCOC(=O)C1CCN(CC(=O)Nc2cc(C)nn2-c2nc3ccccc3s2)CC1`, the Potency is reported as 20.4 µM (active).
With `COc1ccc(C(CC(=O)N2CCCC(C)C2)c2ccccc2)cc1` (stereo not given) the Potency was “inactive”.
`Cc1cccc(C(CC(=O)NCc2ccco2)c2ccccc2)c1O` (stereo not given) was tested, and the Potency was “inactive”.
With `COC(=O)c1ccc(OCC(=O)c2ccc(O)cc2O)cc1` the Potency was 0.0575 µM (active).
In the case of `COc1cc(O)c(C(CC(=O)N2CCCC(COc3ccc(F)cc3)C2)c2ccc3c(c2)OCO3)c(OC)c1` (stereo not given), the Potency is reported as “inactive”.
`COc1cc(O)c(C(CC(=O)N2CCCC(C)C2)c2ccccc2OC)c(OC)c1` (stereo not given) was tested, and the Potency was “inactive”.
